# Activity calls are given as the source filed them.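 How the source made its calls: active means compounds lowering colon cancer cell viability after pretreatment blocking the GSK3B kinase; inactive means the rest.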 Positions of bridges follow the written chain, without caps; N, C: chain ends. Non-standard residues stand in square brackets, D forms with d. Residues, ends and D or L forms follow the SMILES beside them. hArg = N=C(N)NCCCC[C@H](N)C(=O)O; Mpa = O=C(O)CCS
# Assay: growth inhibition of GSK3B-pretreated HCT116 cells – cell-based, CellTiter-Glo, 0.2 to 20 µM (AID 1117336)
# Conditions: HCT116 viability after GSK3B inhibitor, at 20 µM, hits give high values
row,Compound,viability decrease
1,C/C(=C(/OCCOc1ccc(Cl)cc1)c1ccc(Cl)cc1Cl)n1ccnc1,102% (active)
2,Cc1ccc(-c2ccccc2C#N)cc1,3.2% (inactive)
3,COc1cc(NS(=O)(=O)c2ccc(N)cc2)nc(C)n1,-0.6% (inactive)
4,C=C(C)C(=O)OCC(O)CO (centres undefined),3% (inactive)
5,CC(C)CCCC(C)CCCC(C)CCCCC(C)CCCC(C)CCCC(C)C (centres undefined),-26.9% (inactive)
6,Cc1cc(O)c(C)c(C)c1O,4.5% (inactive)
7,Cc1cc(O)c(Cl)c(C)c1Cl,-24.1% (inactive)
8,C/C=C(/C(=C/C)c1ccc(OC(C)=O)cc1)c1ccc(OC(C)=O)cc1,108% (active)
9,C=CCN1CCc2nc(N)sc2CC1,-5.1% (inactive)
10,COc1ccccc1OCC1CNC(=O)O1 (centres undefined),-16.8% (inactive)
11,O=P(O)(O)C(O)(Cc1cnc2ccccn12)P(=O)(O)O,2.2% (inactive)
12,O=C(O)CNC(=O)c1ccccc1I,16% (inactive)
13,CC(=O)Nc1ccc(OC(=O)c2ccccc2OC(C)=O)cc1,0.8% (inactive)
14,CCN1CCCC1CN (centres undefined),39.7% (inactive)
15,CCOc1ccc(C(=O)OCCN(CC)CC)cc1,6.1% (inactive)
16,O=C(NCCc1c[nH]c2ccccc12)c1cccnc1,6.55% (inactive)
17,CCC(Cc1c(I)cc(I)c(O)c1I)C(=O)O (centres undefined),7.1% (inactive)
18,CC(O)CCCCn1c(=O)c2c(ncn2C)n(C)c1=O (centres undefined),15.3% (inactive)
19,C[C@]12C=CC(=O)C=C1[C@@H](F)C[C@@H]1[C@@H]2[C@@H](O)C[C@@]2(C)[C@H]1CC[C@]2(O)C(=O)CO,-14.4% (inactive)
20,NCC(=O)O,1.6% (inactive)

row,Compound,viability decrease
1,CCOCCn1c(C2CCN(CCc3ccc(C(C)(C)C(=O)O)cc3)CC2)nc2ccccc21,-2.4% (inactive)
2,C[C@H]1C[C@H]2[C@@H]3CCC4=CC(=O)C=C[C@]4(C)[C@@]3(Cl)[C@@H](O)C[C@]2(C)[C@@]1(O)C(=O)CO,-136% (inactive)
3,NC(=O)[C@@H]1CSSCCC(=O)N[C@@H](CCCCN=C(N)N)C(=O)NCC(=O)N[C@@H](CC(=O)O)C(=O)N[C@@H](Cc2c[nH]c3ccccc23)C(=O)N2CCC[C@H]2C(=O)N1 ([Mpa][hArg]GDWPC-NH2; disulfide 1-7),19.6% (inactive)
4,COC(=O)C1=C(C)NC(COC(N)=O)=C(C(=O)OC(C)C)C1c1cccc(Cl)c1Cl (centres undefined),94.6% (active)
5,C[N+](C)(CCOc1ccccc1)Cc1cccs1,22.9% (inactive)
6,O=C(O)c1[nH]n(-c2ccc(S(=O)(=O)O)cc2)c(=O)c1N=Nc1ccc(S(=O)(=O)O)cc1,-3.9% (inactive)
7,c1ccc(OCc2ccc(CCCN3CCOCC3)cc2)cc1,32.1% (inactive)
8,CCS(=O)(=O)c1ccc(OC)c(C(=O)OC)c1,-5.9% (inactive)
9,COC(=O)/C=C(/C)N,17.3% (inactive)
10,N#CCC(=O)NN,4.45% (inactive)
11,Nc1nc(-c2ccccc2)c(Br)c(=O)[nH]1,-50.3% (inactive)
12,CCCCCC=CCC=CCCCCCCCC(=O)OCC,-40% (inactive)
13,CCCCCCCC/C=C\CCCCCCCCN,18.7% (inactive)
14,C/C(=C(\CCO)SS/C(CCO)=C(\C)N(C=O)Cc1cnc(C)nc1N)N(C=O)Cc1cnc(C)nc1N,-14.3% (inactive)
15,Cc1onc(-c2c(F)cccc2Cl)c1C(=O)Cl,-3.1% (inactive)
16,CSCC[C@H](N)C(=O)O,-8.1% (inactive)
17,CCCCCC(N)=O,-27.2% (inactive)
18,CCCCCCCCCCCCCCCCCCN(C)C,1.2% (inactive)
19,O=C(Cn1ccnc1[N+](=O)[O-])NCc1ccccc1,-22.5% (inactive)
